This is an account of results in PubChem BioAssay (NCI).

This is part of a sample that, as a whole, favours compounds with a hit. Of some 83,000 tested, about 20% had one in any assay.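 Plates (96-well) were seeded with cells, treated with compound at one concentration, and incubated for 48 hours before percent growth was determined.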 A number with no mark means an inactive call. Active and inactive are the calls of the source. How the source made its calls: active means growth percent below 10; inactive means the rest.

Common to all, as to assay: NCI-60 one-dose screen, 48 h (100 = growth as untreated, 0 = no growth, -100 = all killed)
What all share (conditions): 10 µM unless noted

The test system of assay [1] is SK-MEL-2 melanoma.
The test system of assay [2] is EKVX NSCLC.
Assay [3] concerns SN12C renal.
In assay [4] the test system is UO-31 renal.
The subject of assay [5] is TK-10 renal.
For assay [6], the system named is ACHN renal.
Assay [7] concerns CAKI-1 renal.
Assay [8] has as its system A498 renal.
Assay [9] deals with CCRF-CEM leukemia.
Assay [10] deals with MOLT-4 leukemia.

Turning to `O=C(CSc1nc2ccccc2c(=O)n1-c1ccc(S(=O)(=O)Nc2ccc(Cl)nn2)cc1)Nc1ccc(S(=O)(=O)Nc2ccc(Cl)nn2)cc1`, the growth in assay [1] was 120%; in assay [2], 99.8%; in assay [3] it was 106%; in assay [4], 87.9%; in assay [5] it was 106%; in assay [6], 98.2%. The growth was 91.9% in assay [7], 104% in assay [8], 101% in [9] and 97.6% in assay [10].
With `NC1=NC2(CCCC2)N(c2ccc(S(=O)(=O)Nc3nccs3)cc2)C(N)=N1`, the growth was 116% in assay [1]; 98.7% in assay [2]; 102% in assay [3]; 83.6% in assay [4]; 104% in assay [5]; 103% in assay [6]. For the same molecule, the growth in [7] is 93.6%; in assay [8], 120%; in [9], 95.9%; in [10], 102%.
Consider `NC(=S)n1c(=O)n(-c2cccc(C(F)(F)F)c2)c(=O)c2cc(-c3ccc(F)cc3F)ccc21`, for which the growth in assay [1] is -29.1% (active); in assay [2], 5.19% (active); in assay [3] it was -3.03% (active); in assay [4] it was 6.1% (active); in assay [5], 7.56% (active); in [6], -0.456% (active). For the same molecule, the growth in assay [7] is -13.5% (active); in assay [8], -18.8% (active); in assay [9], 18%; in [10], 0.58% (active).
Take `NC(=O)c1c(NC(=O)c2ccc(C(F)(F)F)cc2)sc2c1CCC(=O)C2`: the growth in assay [1] was 51.3%; in assay [2] it was 24.8%; in assay [3], 12.4%; in [4] it was -86.4% (active); in assay [5] it was 17%; in [6] it was -47.1% (active). Moreover, the growth in assay [7] was -24.3% (active); in assay [8] it was 89.4%; in [9] it was -4.99% (active); in assay [10], 4.59% (active).
On to `O=C1/C(=C/c2cc(F)cc(F)c2)Cc2cc3c(cc21)OCO3`, for which the growth was 44.3% in assay [1]; 73.5% in assay [2]; 45.7% in assay [3]; 41.3% in [4]; 99.4% in assay [5]; 43.9% in assay [6]. Also, the growth in assay [7] is 29.1%; in [8], 20.2%; in assay [9], 56.1%; in [10] it was 43.3%.
As to `Cc1ccc(/C=N/Nc2nc(Nc3ccccc3)nc(Nc3ccc(S(N)(=O)=O)cc3)n2)cc1`, the growth in assay [1] was 77.8%; in [2] it was 78.1%; in [3] it was 82.5%; in [4], 68.1%; in assay [5] it was 94.5%; in [6], 61.2%. For the same molecule, the growth is 61% in assay [7], 54.7% in assay [8], 42% in [9] and 40.4% in [10].
Turning to `C/C(=N\NC(=O)/C=C/CC(=O)O)c1nnn(-c2ccc([N+](=O)[O-])cc2)c1C`, the growth in assay [1] was 99.5%; in [2], 101%; in assay [3], 101%; in assay [4] it was 87.8%; in assay [5], 94.1%; in [6], 104%. The growth in assay [7] was 91.5%; in assay [8], 110%; in [9], 109%; in [10], 105%.
In the case of `Cn1c(SCC(=O)c2ccc(Br)cc2)nc2ccccc2c1=O`, the growth was 102% in assay [1]; 82.2% in assay [2]; 96.6% in assay [3]; 75.9% in assay [4]; 117% in [5]; 96.1% in assay [6]. Further, the growth in assay [7] was 85.4%; in assay [8], 92.7%; in assay [9], 91.9%; in assay [10], 99%.
As to `COc1ccc(C(=O)c2c(N)c(C#N)cn2-c2ccc(Cl)cc2Cl)cc1`, the growth was 97% in assay [1]; 93.6% in assay [2]; 100% in [3]; 84.5% in [4]; 105% in assay [5]; 98.1% in assay [6]. The growth is 91.7% in [7], 109% in assay [8], 101% in assay [9] and 90.7% in assay [10].
Take `CCN(CC)c1ccc(/C=N/NC(=O)c2ccc(NS(C)(=O)=O)cc2)cc1`: the growth in assay [1] was 40.1%; in assay [2] it was 22.4%; in [3] it was 37.5%; in [4], 15.7%; in assay [5], 48.3%; in [6], 10.9%. The growth is 25.2% in assay [7], 40.1% in assay [8], 13% in [9] and 14.4% in assay [10].
As to `COC(=O)CCCNCCCn1ccc2cc(NCc3cccc(-c4ccccc4)c3C)ccc21`, the growth in [1] was 95.6%; in [2] it was 73.6%; in [3], 73.4%; in assay [4], 54.5%; in assay [5], 115%; in [6], 77.8%. Also, the growth in [7] was 48.4%; in [8] it was 16.4%; in assay [9], 33.8%; in assay [10], 49.5%.
On to `COc1ccccc1Cn1cc(C#N)c(N)c1C(=O)c1ccc(Br)cc1`, for which the growth was 98.6% in assay [1]; 85.2% in assay [2]; 92.1% in [3]; 78.1% in assay [4]; 108% in assay [5]; 96.6% in [6]. Also, the growth in [7] is 80.6%; in assay [8] it was 77.7%; in assay [9], 91.4%; in [10] it was 85.4%.
For the molecule `CCOP(=O)(OCC)OC[C@]12CCC(C)(C)CC1C1=CC[C@@H]3[C@@]4(C)CCCNC(C)(C)[C@@H]4CC[C@@]3(C)[C@]1(C)CC2` (stereo not given in full), the growth is 121% in assay [1]; 69.7% in assay [2]; 80.8% in assay [3]; 58.2% in assay [4]; 90.4% in assay [5]; 83.5% in assay [6]. Further, the growth in assay [7] is 53.7%; in assay [8], 85.2%; in assay [9] it was 28.1%; in assay [10], 2.26% (active).
`O=c1oc2ccc(-c3ccc(F)cc3F)cc2c(=O)n1-c1ccc(Br)cc1F`: the growth is 41% in assay [1]; 73.5% in assay [2]; 46.2% in [3]; 84.5% in assay [4]; 64.8% in assay [5]; 80.5% in [6]. Also, the growth in assay [7] was 61.9%; in [8], 37.4%; in [9] it was 56.3%; in assay [10] it was 57.8%.
For the molecule `CCCCCCN1C=C/C(=C\C(=O)n2ccc3ccccc32)c2ccccc21`, the growth was 76% in assay [1]; 36.3% in assay [2]; 67.6% in [3]; 52% in assay [4]; 114% in [5]; 66.3% in assay [6]. The growth in [7] is 61%; in assay [8], 97.5%; in assay [9], 54.8%; in [10], 62%.
On to `Cn1c2nc3ccccc3c-2cc2ccccc21`, for which the growth in assay [1] is 105%; in assay [2], 42.5%; in [3], 33.7%; in assay [4] it was 13.9%; in [5], 103%; in [6], 21.2%. Besides, the growth in assay [7] is 18.9%; in assay [8], 21.3%; in assay [9] it was 50.8%; in assay [10], 21.5%.
